# High-throughput results: PubChem, several laboratories
# A selection: hits, their analogues and other compounds. The true share with any hit is near 4.3%.
# UBC13 inh: UBC13 polyubiquitin chain formation inhibitors, primary screen, biochemical, TR-FRET, uHTS; 330,000 compounds, 0.47% hits; inhibition, % at 20 µM; Ubiquitin-conjugating enzyme E2 N (Homo sapiens), P61088; AID 485273, 2010; in the data active = inhibition above about 45%, passing the limit was not always enough
# Target sequence (P61088 whole entry, looked up): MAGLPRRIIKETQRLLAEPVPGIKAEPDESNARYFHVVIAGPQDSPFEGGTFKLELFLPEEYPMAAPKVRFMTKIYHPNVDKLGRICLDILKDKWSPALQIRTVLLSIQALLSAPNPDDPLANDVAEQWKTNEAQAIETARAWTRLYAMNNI
# dFosB act-1: activators of delta FosB homodimer, primary screen, biochemical, fluorescence polarization, TAMRA-CDK5 oligo, single point; Protein FosB (Mus musculus), P13346; purified delta FosB; percent of positive-control signal above neutral wells; 340,000 compounds, 0.99% hits; activation, % at 25 µM; AID 493131, 2011;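 active = mean activation above about 17%, with every replicate also reaching it, limit read from the data, passing the limit was not always enough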
# NR3A LBD binder: binders of NR3A ligand-binding domain, primary screen, biophysical, differential scanning fluorimetry, uHTS | Glutamate receptor ionotropic, NMDA 3A (GRIN3A) ligand-binding domain | NR3A LBD differential scanning fluorimetry, Tm shift; 0% = protein alone, 100% = glycine-bound protein | Tm shift relative to glycine control, % at 25 µM | 340,000 compounds, 2.5% hits;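 active = melting temperature shift of at least 10% of the positive control shift, at one fixed dose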
# CR mimetic SO: reduction of superoxide in aged yeast, primary screen, HTS | superoxide response (% of plate mean), % at 10 µM | S. cerevisiae aged cells, superoxide DHE fluorescence; stronger effect = lower value | 330,000 compounds, 0.18% hits;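 active = superoxide response under a set limit, about three screen SD below normal, cut at about 65% in these data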;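 also: yeast aged for seven days with compound at 30 °C before DHE staining; 100% = average MFI of all compound-treated wells on the plate with controls excluded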
# NALP1 yeast inh: NALP1 inflammasome inhibitors in reconstituted yeast, colorimetric, S. cerevisiae, triplicate retest; S. cerevisiae NALP1/ASC/caspase-1 growth, X-gal OD620, 72 h; inhibition, % at 10 µM; 280,000 compounds, 0.61% hits; AID 2071, 2009; in the data active = inhibition mostly above about 24%, no sharp cut-off; inactive = mostly below about 32%
# dFosB act-2: activators of mouse delta FosB DNA binding, confirmation, biochemical, fluorescence polarization, TAMRA-CDK5 oligo, cherry-picked samples; purified delta FosB; normalised: neutral wells 0, positive control 100; activation, % at 24.9 µM; shares compounds with dFosB act-1; 2,400 tested, under 10 active;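 active = highest replicate activation at or above 34% and every replicate reaching that threshold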;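 also: higher polarization means more probe DNA bound by delta FosB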
# Starred values were filed as active, the others as inactive; u = inconclusive; x = no result shown.
SMILES,UBC13 inh,dFosB act-1,NR3A LBD binder,CR mimetic SO,NALP1 yeast inh,dFosB act-2
COC(=O)c1c(NC(=O)Cn2cc([N+](=O)[O-])cn2)sc2c1CCC2,-1.6,27.3*,-0.9,93.6,5.2,1.0
Cc1cnc(NC(=O)c2ccc(-c3ccc([N+](=O)[O-])cc3)o2)s1,-20.0,59.9*,2.4,75.7,x,2.0
CC(=O)c1ccc(NC(=O)c2cccc(N3C(=O)c4ccccc4C3=O)c2)cc1,-5.5,78.1*,-0.6,114.9,-13.8,1.0
O=[N+]([O-])c1ccc(/C=N/Nc2nc(NCc3ccccc3)nc(N3CCOCC3)n2)cc1,-5.9,27.1*,1.3,105.6,15.4,2.2
Cc1cc(C)cc(NC(=O)CSc2nc(N)c(NC(=O)c3ccc(Br)o3)c(=O)[nH]2)c1,0.1,77.2*,-1.3,90.9,13.7,u
O=C(NCc1ccco1)c1ccc2c(=O)n(-c3ccccc3)c(=O)n(Cc3cccc(F)c3)c2c1,-4.6,47.4*,x,100.2,30.5,-0.8
CCOc1ccccc1N(CC(=O)OC)S(=O)(=O)c1ccccc1,1.5,4.3,2.0,128.3,10.8,x
Cc1cc(/C(N)=N/OC(=O)Nc2cccc(C(F)(F)F)c2)no1,3.4,-8.1,-0.1,91.2,-4.4,x
O=C(c1ccc(S(=O)(=O)N2CCCC2)cc1)N(c1ccc(F)cc1)C1C=CS(=O)(=O)C1 (configuration not stated),-13.0,-1.2,1.0,99.9,3.4,x
CCOc1ccc(NC(=O)[C@@H]2CCC(=O)N2C2OC(=O)c3ccccc32)cc1 (some centres not stated),1.4,1.0,-0.5,106.3,22.6,x
COc1cc(C)ccc1NC(=O)Cc1csc(NC(=O)Nc2ccccc2OC)n1,14.3,-3.3,4.4,101.1,x,x
COc1cccc(NC(=O)COC(=O)c2ccccc2SCC(=O)N2CCCC2)c1,-7.2,-9.2,1.0,85.2,x,x
Cc1cc(N/N=C/c2ccccc2Cl)nc(NCc2ccccc2)n1,-8.7,50.8*,-2.2,112.0,67.1,4.3
COc1cccc(C2c3cc4c(cc3OC(N3CCOCC3)C2C)OCO4)c1O (configuration not stated),x,-2.2,1.0,x,x,x
O=C(COC(=O)c1ccc(S(=O)(=O)N2CCCCC2)cc1)Nc1ccccc1,-6.8,20.7*,-3.0,98.8,x,2.1
COc1cc(/C=N\NC(=O)c2ccc(C)nc2)ccc1OC(=O)c1ccc2c(c1)OCO2,-30.7,138.9*,-1.2,105.3,13.1,6.9
O=C(N/N=C/c1cccnc1)c1cccc(S(=O)(=O)Nc2cccc(Cl)c2)c1,-7.4,30.7*,-4.7,102.5,6.9,1.2
Cc1ccc(NC(=O)COC(=O)c2cccc(N3C(=O)c4ccccc4C3=O)c2)cc1,0.0,49.9*,-0.4,102.1,x,-2.2
CCCc1cc(-c2[nH]ncc2-c2ccc3c(c2)OCCCO3)c(O)cc1OC,x,x,x,x,27.9,x
CCCNc1c(NS(=O)(=O)c2ccc(C3CCCCC3)cc2)c(=O)oc2ccccc12,0.3,82.1*,8.2,97.9,21.4,0.6
O=C1C(=O)c2ccc(-c3ccccc3)cc2-c2ccccc21,-49.5,0.4,-1.3,110.5,-71.4,x
COc1ccc(NC(=O)/C(C#N)=C/c2ncc([N+](=O)[O-])n2C)c(OC)c1,-17.9,-5.7,-1.0,94.2,x,x
O=C(/C=C/C(Cl)(Cl)Cl)Nc1ccc(Cl)cc1,x,-2.1,-9.8,x,x,x
COC(=O)c1ccccc1NC(=O)CSc1nnc(-c2cccnc2)o1,0.2,-7.1,-2.0,105.0,13.1,x
Cc1ccc(NC(=O)c2sc3ncn(CC(=O)N4CCN(c5ccccn5)CC4)c(=O)c3c2C)cc1F,4.5,10.0,9.8,96.2,0.7,x
Oc1ccc(/C=N/Nc2cc(N3CCCC3)nc(N3CCCC3)n2)cc1,-10.8,13.1,3.8,94.7,-8.0,x
CCCCC(CC)COC(=O)C(C#N)=C(c1ccccc1)c1ccccc1 (configuration not stated),-2.0,3.3,-1.4,88.5,x,x
CCCCn1c(N)c(N(CC(C)C)C(=O)c2cccc(S(=O)(=O)N3CCCCCC3)c2)c(=O)[nH]c1=O,-2.1,38.6*,0.9,109.8,9.0,-4.7
